Data from PubChem BioAssay (NCATS).
“And” between values parts separate entries of the source, which are not always exact repeats. Equal values may be shown once. Inconclusive results are not listed. More than one record can exist for a structure, and the calls need not agree. The source made the active and inactive calls. The call rests on the fitted dose curve; in most records, active means well fitted curve in the direction sought with a large enough effect; inconclusive means small, poorly fitted or top-dose-only effect, or another doubt; inactive means no such curve, though single readings can be large; an effect the other way counts as inactive or inconclusive.

Key:
[1] = test system: MKL-1; test: qHTS assay to identify novel small-molecules to repurpose for Merkel cell carcinoma treatment (AID 1296009); details: MCC and control cell lines, CellTiter-Glo viability, 72 h; series mostly up to 46 µM; further: nearly all actives have a fitted effect of over 60% in size; further: potency means the concentration at half of the fitted maximal effect
Outline: (§1)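 72 hr, 37 degree celsius; NPC 8-pt / MIPE 11-pt dose response; compound pinned in DMSO; CellTiter-Glo, 10 min RT, luminescence; normalized to no-cell and DMSO controls.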

[2] = test system: MKL-2; test: as above; details: MCC and control cell lines, CellTiter-Glo viability, 72 h; series mostly up to 46 µM
Outline: as §1

[3] = test system: UISO; test: as above; details: MCC and control cell lines, CellTiter-Glo viability, 72 h; series mostly up to 46 µM
Outline: as §1

[4] = test system: WaGa; test: as above; details: MCC and control cell lines, CellTiter-Glo viability, 72 h; series mostly up to 46 µM
Outline: as §1

[5] = test system: C33A; test: Primary qHTS to identify gynecologic anti-cancer compounds using libraries of approved drugs and bioactive compounds (AID 1345084); details: Gynecologic cancer cell panel viability, ATPlite luminescence, 48 h; series mostly up to 57.5 µM; further: nearly all actives have a fitted effect of over 55% in size; further: potency means the concentration at half of the fitted maximal effect
Outline: (§2)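 Luminescence from the ATPlite ATP-monitoring reagent indicates viable cell number; lower signal means cytotoxicity. Cells received compound 16 h after seeding and were exposed for 48 h across five concentrations.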

[6] = test system: CAOV3; test: as above; details: Gynecologic cancer cell panel viability, ATPlite luminescence, 48 h; series mostly up to 57.5 µM
Outline: as §2

[7] = test system: CASKI; test: as above; details: Gynecologic cancer cell panel viability, ATPlite luminescence, 48 h; series mostly up to 57.5 µM
Outline: as §2

[8] = test system: HeLa; test: as above; details: Gynecologic cancer cell panel viability, ATPlite luminescence, 48 h; series mostly up to 57.5 µM
Outline: as §2

[9] = test system: OV90; test: as above; details: Gynecologic cancer cell panel viability, ATPlite luminescence, 48 h; series mostly up to 57.5 µM
Outline: as §2

[10] = test system: PA-1; test: as above; details: Gynecologic cancer cell panel viability, ATPlite luminescence, 48 h; series mostly up to 57.5 µM
Outline: as §2

[11] = test system: SKOV3; test: as above; details: Gynecologic cancer cell panel viability, ATPlite luminescence, 48 h; series mostly up to 57.5 µM
Outline: as §2

[12] = test system: Tov-21-G; test: as above; details: Gynecologic cancer cell panel viability, ATPlite luminescence, 48 h; series mostly up to 57.5 µM
Outline: as §2

[13] = test system: Tov112D; test: as above; details: Gynecologic cancer cell panel viability, ATPlite luminescence, 48 h; series mostly up to 57.5 µM
Outline: as §2

[14] = Drug repurposing screens with cells derived from glioblastoma tumor samples (AID 1345199); details: GBM patient neurospheres viability, ATP luminescence, 48 h; further: nearly all actives have a fitted effect of over 40% in size; further: potency means the concentration at half of the fitted maximal effect
Outline: (§3)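 Four patient lines of CD133+ GBM neurospheres were screened at several concentrations; hits were retested in those lines plus three slower-growing GBM lines, using 48-hour treatment and ATP-based viability.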

[15] = test system: astro; test: as above; details: viability, ATP luminescence, 48 h; series mostly up to 45.9 µM
Outline: as §3

[16] = test system: Es-2; test: Primary qHTS to identify gynecologic anti-cancer compounds using libraries of approved drugs and bioactive compounds (AID 1345084); details: Gynecologic cancer cell panel viability, ATPlite luminescence, 48 h; series mostly up to 57.5 µM; further: nearly all actives have a fitted effect of over 55% in size; further: potency means the concentration at half of the fitted maximal effect
Outline: as §2

[17] = test system: Hek293T; test: as above; details: Gynecologic cancer cell panel viability, ATPlite luminescence, 48 h, control line for the selectivity index; series mostly up to 57.5 µM
Outline: as §2

[18] = test system: JEG-3; test: as above; details: Gynecologic cancer cell panel viability, ATPlite luminescence, 48 h; series mostly up to 57.5 µM
Outline: as §2

[19] = test system: NIH3T3; test: qHTS assay to identify novel small-molecules to repurpose for Merkel cell carcinoma treatment (AID 1296009); details: MCC and control cell lines, CellTiter-Glo viability, 72 h; at 44.8 µM (top of the series) unless noted; further: nearly all actives have a fitted effect of over 60% in size; further: potency means the concentration at half of the fitted maximal effect
Outline: as §1

[20] = qHTS assay to identify inhibitors of the type 1 interferon - major histocompatibility complex class I in skeletal muscle: Counter screen cell viability and HiBit confirmation (AID 1347412); details: iHSKM muscle cells + IFN-b, HiBiT or CellTiter-Glo, 24 h, at 45.9 µM (top of the series); further: nearly all actives have a fitted effect of over 60% in size
Outline: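 Human myoblast knock-in line, 4.0 ng/ml IFN-beta stimulation, 24 h compound treatment. Endpoints: HiBiT lytic luminescence (HLA-B level) and CellTiter Glo (ATP). Dosing 12 concentrations, 3-fold steps, 46 uM highest final.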

[21] = at 20 µM (top of the series), tumour line C
[22] = at 21.2 µM (top of the series), tumour line B
[23] = at 21.2 µM (top of the series), tumour line D
[24] = at 21.3 µM (top of the series), tumour line A
[25] = at 45.9 µM (top of the series), tumour line B
[26] = at 45.9 µM (top of the series), tumour line D
[27] = at 46 µM (top of the series), tumour line A
[28] = at 46.1 µM (top of the series), tumour line C
On the % scale 0 is the no-effect control and ±100 the full control effect.

C[C@@H]1C[C@H]2[C@@H]3CCC4=CC(=O)C=C[C@]4(C)[C@@]3(Cl)[C@@H](O)C[C@]2(C)[C@@]1(OC(=O)c1ccco1)C(=O)CCl
active: Potency [1] 16.6 µM | Potency [2] 29.9 µM and 18.7 µM | Potency [3] 20.9 µM | Potency [4] 16.6 µM
inactive: Potency [5] | Potency [6] | Potency [7] | Potency [8] | Potency [9] | Potency [10] | Potency [11] | Potency [12] | Potency [13] | activity, negative = cell killing [14, 21] 13.7% | activity, negative = cell killing [14, 22] -9.13% | activity, negative = cell killing [14, 23] -9.21% | activity, negative = cell killing [14, 24] -28.2% | Potency [15]

Cn1c(=O)c2c(ncn2CC(O)CO)n(C)c1=O (stereo not drawn)
inactive: Potency [1] | Potency [2] | Potency [3] | Potency [4] | Potency [5] | Potency [6] | Potency [7] | Potency [16] | Potency [17] | Potency [18] | Potency [9] | Potency [10] | Potency [11] | Potency [12] | Potency [13] | activity, negative = cell killing [14, 21] 1.09% | activity, negative = cell killing [14, 22] 1.11% | activity, negative = cell killing [14, 23] 1.54% | activity, negative = cell killing [14, 24] 3.02% | Potency [15]

CCOC(=O)[C@H](CCc1ccccc1)N[C@H]1CCc2ccccc2N(CC(=O)O)C1=O
inactive: Potency [1] | Potency [3] | Potency [4] | Potency [7] | Potency [16] | Potency [8] | Potency [17] | Potency [18] | Potency [9] | Potency [10] | Potency [12] | Potency [13]

Cc1nnc(NS(=O)(=O)c2ccc(N)cc2)s1
inactive: Potency [5] | Potency [6] | Potency [7] | Potency [16] | Potency [8] | Potency [17] | Potency [18] | Potency [9] | Potency [10] | Potency [11] | Potency [12] | Potency [13] | activity, negative = cell killing [14, 25] 4.69% | activity, negative = cell killing [14, 26] 17.1% | activity, negative = cell killing [14, 27] 7.16% | activity, negative = cell killing [14, 28] 5.44% | Potency [15]

CCOC(=O)c1ccc(C#Cc2ccc3c(c2)C(C)(C)CCS3)nc1
inactive: Potency [1] | outcome [19] | Potency [3] | Potency [4] | Potency [5] | Potency [6] | Potency [7] | Potency [16] | Potency [17] | Potency [18] | Potency [9] | Potency [10] | Potency [11] | Potency [12] | Potency [13]

CC[C@H](C)C(=O)O[C@H]1C[C@@H](C)C=C2C=C[C@H](C)[C@H](CC[C@@H]3C[C@@H](O)CC(=O)O3)[C@H]21
inactive: Potency [4] | Potency [5] | Potency [6] | Potency [7] | Potency [16] | Potency [17] | Potency [18] | Potency [9] | Potency [10] | Potency [11] | Potency [12] | Potency [13]
23.7 µM (active) and inactive: Potency [1]
active: Potency [3] 9.44 µM and 20.9 µM | Potency [15] 0.447 µM

Cc1ccc(S(=O)(=O)N[C@@H](Cc2ccccc2)C(=O)CCl)cc1
inactive: outcome [19]

CCCCCCNC(=O)n1cc(F)c(=O)[nH]c1=O
inactive: Potency [1] | Potency [2] | Potency [5] | Potency [6] | Potency [7] | Potency [8] | Potency [17] | Potency [9] | Potency [13] | activity, negative = cell killing [14, 28] -20.6%

COc1cc(NCc2ccc3nc(N)nc(N)c3c2C)cc(OC)c1OC
active: Potency [1] 29.6 µM | Potency [2] 18.7 µM | Potency [4] 2.96 µM and 94.4 nM | Potency [17] 0.1 µM | Potency [10] 0.178 µM | Potency [13] 0.1 µM
inactive: Potency [6] | Potency [11] | activity change, negative = inhibition ([20]; HiBiT) -7.08% | activity change, negative = inhibition ([20]; Viability) -0.467%

CO[C@@]12[C@H](COC(N)=O)C3=C(C(=O)C(C)=C(N)C3=O)N1C[C@@H]1N[C@@H]12
inactive: Potency [5] | activity, negative = cell killing [14, 25] -14.3% | activity, negative = cell killing [14, 26] -12.4% | activity, negative = cell killing [14, 27] -9.83% | activity, negative = cell killing [14, 28] -16.3% | Potency [15]
active: Potency [6] 3.55 µM | Potency [7] 8.91 µM | Potency [16] 4.47 µM | Potency [9] 17.8 µM | Potency [12] 14.1 µM | Potency [13] 0.794 µM

Cc1onc(-c2ccccc2Cl)c1C(=O)N[C@@H]1C(=O)N2[C@@H]1SC(C)(C)[C@@H]2C(=O)O
inactive: Potency [5] | Potency [6] | Potency [7] | Potency [16] | Potency [17] | Potency [18] | Potency [9] | Potency [10] | Potency [11] | Potency [12] | Potency [13] | activity, negative = cell killing [14, 21] 1.94% | activity, negative = cell killing [14, 22] -1.92% | activity, negative = cell killing [14, 23] -24.2%

CC(C)(C)C(=O)OCOP(=O)(COCCn1cnc2c(N)ncnc21)OCOC(=O)C(C)(C)C
active: Potency [6] 12.6 µM | Potency [16] 7.08 µM
inactive: Potency [7] | activity, negative = cell killing [14, 28] -7.63%
